The source of these data is PubChem BioAssay (Tox21).

Records with an inconclusive call do not appear. The source made the active and inactive calls. Calls come from the whole dose curve; as a rule, active = well fitted cell-killing curve with a large enough effect in the repeat runs; inconclusive = weak or mixed curves, or effect the other way; inactive = flat fitted curve, though single readings scatter.

The nature of assay [1]: cAMP Responsive Elements (CRE) small molecule antagonists, cell-based qHTS assay: qHTS cell viability counter screen (AID 2060913). Note: nearly all actives have a fitted effect of over 40% in size. In outline:
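HEK293T CRE-bla, 2,000 cells/well, 18 h preincubation; cpd in DMSO + NKH477 0.25 uM final, 3 h 37 C/5% CO2; LiveBLAzer 2 h RT, then CellTiter-Glo 30 min RT, luminescence.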
In general terms: Quantitative high-throughput screening tests each substance at several concentrations.

Assay [2] is described as follows: cAMP Responsive Elements (CRE) small molecule agonists, cell-based qHTS assay: qHTS cell viability counter screen (AID 2060914).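 Note: viability read after 3 h of compound exposure; nearly all actives have a fitted effect of over 50% in size.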 In outline:
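CRE-bla HEK 293T cells, plated 18 h at 37 °C, were exposed to compounds for 3 h at 37 °C/5% CO2. Viability was then measured in the same wells by CellTiter-Glo luminescence after 30 min at room temperature.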
Potency is the fitted concentration of half-maximal effect.

In the case of `CC(C)(C)c1ccc(CSc2cnn(C(C)(C)C)c(=O)c2Cl)cc1`, the Potency entry in assay [1] and in assay [2] was “inactive” in each case.
With `CCCN(CCC)c1c([N+](=O)[O-])cc(S(C)(=O)=O)cc1[N+](=O)[O-]`, the Potency entry in assay [1] and in assay [2] was “inactive” each time.
`C[C@]12C=CC(=O)C=C1CC[C@@H]1[C@@H]2CC[C@@]2(C)[C@H]1CC[C@]2(C)O`: the Potency result in assay [1] and in assay [2] was “inactive” each time.
As for `COC(=O)c1cncn1C(C)c1ccccc1` (stereo not given), the Potency result in assay [1] and in assay [2] was “inactive” in each case.
As to `N#CN`, the Potency result in assay [1] and in assay [2] was “inactive” in each case.
Turning to `O=[N+]([O-])c1cc(C(F)(F)F)c(Cl)c([N+](=O)[O-])c1Cl`, the Potency result in assay [1] and in assay [2] was “inactive” in each case.
As to `COP(=S)(OC)Oc1nc(Cl)c(Cl)cc1Cl`, the Potency entry in assay [1] and in assay [2] was “inactive” in each case.
Consider `CCOP(=O)(SC(C)CC)N1CCSC1=O` (stereo not given), for which the Potency entry in assay [1] and in assay [2] was “inactive” each time.
For `C1=CCC=C1`, the Potency result in assay [1] and in assay [2] was “inactive” in each case.
`COC(=O)C1(O)c2ccccc2-c2ccccc21`: the Potency result in assay [1] and in assay [2] was “inactive” in each case.
Regarding `CC(C)(C)c1cc(O)ccc1O`, the Potency entry in assay [1] and in assay [2] was “inactive” in each case.
Regarding `C=CCC1([C@H](C)CCC)C(=O)NC(=O)NC1=O`, the Potency entry in assay [1] and in assay [2] was “inactive” throughout.
Consider `CCCC[N+](CCCC)(CCCC)CCCC`, for which the Potency entry in assay [1] and in assay [2] was “inactive” in each case.
With `O=c1ccc(=O)[nH][nH]1`, the Potency result in assay [1] and in assay [2] was “inactive” throughout.
As to `CCOP(=S)(OCC)OC(Cl)C(Cl)(Cl)Cl` (stereo not given), the Potency result in assay [1] and in assay [2] was “inactive” throughout.
Take `N#CSCc1ccccc1`: the Potency result in assay [1] and in assay [2] was “inactive” in each case.
As for `C#CCN(C)[C@H](C)Cc1ccccc1`, the Potency entry in assay [1] and in assay [2] was “inactive” throughout.
For the molecule `CCn1cc[n+](C)c1`, the Potency result in assay [1] and in assay [2] was “inactive” in each case.
On to `CCC(C)c1cc([N+](=O)[O-])cc([N+](=O)[O-])c1OC(=O)C=C(C)C` (stereo not given), for which the Potency entry in assay [1] and in assay [2] was “inactive” throughout.
As to `CN1C(=O)NC(=O)C(C)(C2=CCCCC2)C1=O` (stereo not given), the Potency result in assay [1] and in assay [2] was “inactive” in each case.
Consider `CCOP(=S)(OCC)OP(=S)(OCC)OCC`, for which the Potency entry in assay [1] and in assay [2] was “inactive” each time.
`C#CC(C)(C)NC(=O)c1cc(Cl)cc(Cl)c1`: the Potency entry in assay [1] and in assay [2] was “inactive” in each case.
Take `O=C1C2CC=CCC2C(=O)N1SC(Cl)(Cl)Cl` (stereo not given): the Potency entry in assay [1] and in assay [2] was “inactive” each time.
For `O=Cc1ccccc1`, the Potency entry in assay [1] and in assay [2] was “inactive” each time.
As to `Nc1c(Oc2ccccc2)cc(O)c2c1C(=O)c1ccccc1C2=O`, the Potency result in assay [1] and in assay [2] was “inactive” throughout.
Consider `N#Cc1c(Cl)cccc1Cl`, for which the Potency entry in assay [1] and in assay [2] was “inactive” throughout.
For the molecule `CCCCCCCCCCCCCC[P+](CCCCCC)(CCCCCC)CCCCCC` (tested in a mixture with another compound), the Potency in assay [1] was 24.3 µM (active); in assay [2] it was 21.7 µM (active).
For the molecule `CC(Cl)CN(C)C` (stereo not given), the Potency entry in assay [1] and in assay [2] was “inactive” in each case.
Consider `Cc1cc(Cl)ccc1N=CN(C)C`, for which the Potency result in assay [1] and in assay [2] was “inactive” each time.
In the case of `ClC(Cl)(Cl)Cl`, the Potency result in assay [1] and in assay [2] was “inactive” in each case.
Turning to `c1ccc2c(c1)sc1ccccc12`, the Potency entry in assay [1] and in assay [2] was “inactive” in each case.
Take `O=S1(=O)OCCO1`: the Potency entry in assay [1] and in assay [2] was “inactive” in each case.
For `COC(=O)C(C)Oc1ccc(Oc2ccc(Cl)cc2Cl)cc1` (stereo not given), the Potency entry in assay [1] and in assay [2] was “inactive” each time.
As for `O=C(CCl)CCl`, the Potency result in assay [1] and in assay [2] was “inactive” each time.
As for `Nc1ccc(Cl)cc1C(=O)c1ccccc1`, the Potency entry in assay [1] and in assay [2] was “inactive” in each case.
In the case of `CCCCCCCC(=O)Cl`, the Potency result in assay [1] and in assay [2] was “inactive” in each case.
As to `CCOC(=O)c1ccccc1N`, the Potency entry in assay [1] and in assay [2] was “inactive” each time.
Consider `Nc1nc(N)nc(Cl)n1`, for which the Potency result in assay [1] and in assay [2] was “inactive” each time.
`O=NN1CCCCCCC1`: the Potency result in assay [1] and in assay [2] was “inactive” in each case.
Consider `O=C(O)Cc1ccccc1`, for which the Potency result in assay [1] and in assay [2] was “inactive” throughout.
Consider `CC1C=[C-]C=C1.[C-]#[O+].[C-]#[O+].[C-]#[O+].[Mn]`, for which the Potency result in assay [1] and in assay [2] was “inactive” each time.
As to `CSCCCN=C=S`, the Potency result in assay [1] and in assay [2] was “inactive” each time.
As for `c1ccc(N2CCNCC2)cc1`, the Potency entry in assay [1] and in assay [2] was “inactive” each time.
For the molecule `CCOC(=O)Nc1cccc(OC(=O)Nc2ccccc2)c1`, the Potency result in assay [1] and in assay [2] was “inactive” each time.
Take `CC(=O)[O][Sn]([c]1ccccc1)([c]1ccccc1)[c]1ccccc1`: the Potency is 6.11 µM (active) in assay [1] and 30.6 µM (active) in assay [2].
On the same counts, the results for `Nc1nc(N)nc(N)n1` are “inactive” and “inactive”.
Take `CCCCC(CC)C(=O)Cl` (stereo not given): the Potency entry in assay [1] and in assay [2] was “inactive” each time.
Take `c1cc[c]([Hg][c]2ccccc2)cc1`: the Potency entry in assay [1] and in assay [2] was “inactive” in each case.
Regarding `O=C(O)C(Cl)(Cl)Cl`, the Potency result in assay [1] and in assay [2] was “inactive” throughout.
In the case of `CNN`, the Potency result in assay [1] and in assay [2] was “inactive” throughout.
Regarding `O=[N+]([O-])c1ccc(CCl)cc1`, the Potency entry in assay [1] and in assay [2] was “inactive” throughout.
Turning to `CCC(=O)OC1(c2ccccc2)CCN(C)CC1`, the Potency entry in assay [1] and in assay [2] was “inactive” each time.
Consider `CN(N=O)C(N)=O`, for which the Potency result in assay [1] and in assay [2] was “inactive” in each case.
Turning to `O=C(O)C(O)C(O)C(=O)O` (stereo not given), the Potency result in assay [1] and in assay [2] was “inactive” in each case.
With `Nc1cc(Cl)cc(Cl)c1`, the Potency result in assay [1] and in assay [2] was “inactive” each time.
Take `CCS(=O)(=O)c1cccnc1S(=O)(=O)NC(=O)Nc1nc(OC)cc(OC)n1`: the Potency result in assay [1] and in assay [2] was “inactive” each time.
Take `CCC[N+](CCC)(CCC)CCC`: the Potency result in assay [1] and in assay [2] was “inactive” in each case.
Consider `CCCCC(CC)COC(=O)OOC(C)(C)C` (stereo not given), for which the Potency result in assay [1] and in assay [2] was “inactive” each time.
Take `N#CCCO`: the Potency entry in assay [1] and in assay [2] was “inactive” each time.
As for `O=Cc1ccc2c(c1)OCO2`, the Potency entry in assay [1] and in assay [2] was “inactive” each time.
